{
  "source": "PubChem BioAssay AID1053143",
  "about": "(Broad Institute, 2014)",
  "note": "The campaign covered roughly 3,400 compounds. About 120 (3.5%) were called active. How the calls were made is not given here. A selection follows. Entries with a potency or affinity are not part of this list.",
  "data": [
    {"experiment": "HepG2 cell cytotoxicity, dose response, cytotoxicity control, ATP luminescence, cherry-pick, activator set 2 (AID 1053143)", "conditions": "HepG2 viability, CellTiter-Glo ATP luminescence, 72 h; series mostly up to 26 µM", "values": [
      {"smiles": "COc1ccccc1/C=C/C(=O)Oc1cccc2cccnc12", "activity change, negative = cytotoxicity": "inactive"},
      {"smiles": "O=C(/C=C/c1ccco1)Nc1cccnc1", "activity change, negative = cytotoxicity": "inactive"},
      {"smiles": "CCc1ccc(NC(=O)c2cccnc2)cc1", "activity change, negative = cytotoxicity": "inactive"},
      {"smiles": "CS(=O)(=O)N1CCc2nc(-c3ccccc3)sc2C1", "activity change, negative = cytotoxicity": "inactive"},
      {"smiles": "Cc1ccc(/C=N/NC(=O)c2ccco2)cc1", "activity change, negative = cytotoxicity": "inactive"},
      {"smiles": "O=C(Nc1ccccc1F)Nc1ccccc1F", "activity change, negative = cytotoxicity": "inactive"},
      {"smiles": "Cc1ccc(CCC(=O)Nc2ccccc2F)s1", "activity change, negative = cytotoxicity": "inactive"},
      {"smiles": "COc1ccc(NC(=O)c2c(NC(=O)CCC(=O)O)sc(-c3ccccc3)c2C)cc1", "activity change, negative = cytotoxicity": "inactive"},
      {"smiles": "CCCC(=O)Nc1sc(C(=O)Nc2cccc(N)c2)c(C)c1C(=O)OC", "activity change, negative = cytotoxicity": "inactive"},
      {"smiles": "c1ccc(Cn2c(-c3ccco3)nc3nc4ccccc4nc32)cc1", "activity change, negative = cytotoxicity": "inactive"},
      {"smiles": "Cc1scc(C(=O)N/N=C/c2ccc(Cl)s2)c1C", "activity change, negative = cytotoxicity": "inactive"},
      {"smiles": "COc1ccc(-c2cn3cccc(C)c3n2)cc1Br", "activity change, negative = cytotoxicity": "inactive"},
      {"smiles": "CC(C)(C)c1cc(NCCCn2ccnc2)n2ncc(-c3ccccc3)c2n1", "activity change, negative = cytotoxicity": "inactive"},
      {"smiles": "O=c1c2ccccc2nc2c3ccccc3c(NCc3ccccn3)nn12", "activity change, negative = cytotoxicity": "-3.53% [at 6 µM] (inactive)"},
      {"smiles": "C=CCSc1cc(C)nc2c(-c3ccccc3)cnn12", "activity change, negative = cytotoxicity": "inactive"},
      {"smiles": "Cc1cc(C)n(-c2cc(C(C)(C)C)nc3c(-c4ccccc4)cnn23)n1", "activity change, negative = cytotoxicity": "inactive"},
      {"smiles": "CN(C)c1ccc(C#Cc2ccc3cc(CCCO)oc(=O)c3c2)cc1", "activity change, negative = cytotoxicity": "inactive"},
      {"smiles": "Cc1ccc(-n2nc3c(n2)/C(=N/O)CC/C3=N\\O)cc1", "activity change, negative = cytotoxicity": "inactive"},
      {"smiles": "CCCCCC(=O)Nc1nc2ccccc2[nH]1", "activity change, negative = cytotoxicity": "inactive"},
      {"smiles": "Cc1ccc(-c2csc(NC(=O)c3cccc(C)c3)c2C(=O)O)cc1", "activity change, negative = cytotoxicity": "inactive"},
      {"smiles": "N/C(=N\\OC(=O)COc1ccccc1)c1ccccn1", "activity change, negative = cytotoxicity": "inactive"},
      {"smiles": "CCCCNc1c(-c2ccc(SC3CCCCC3)cc2)nc2ccccn12", "activity change, negative = cytotoxicity": "inactive"},
      {"smiles": "O=c1[nH]c(/C=C/c2ccc(Br)cc2)nc2ccccc12", "activity change, negative = cytotoxicity": "inactive"},
      {"smiles": "c1ccc([C@H]2CN3C(=N2)Sc2ccccc23)cc1", "activity change, negative = cytotoxicity": "inactive"},
      {"smiles": "O=C(NC1CCCCC1)c1cc(-c2cccs2)on1", "activity change, negative = cytotoxicity": "inactive"},
      {"smiles": "O=C(NC1CCCC1)c1cc(-c2ccc(Cl)cc2)on1", "activity change, negative = cytotoxicity": "inactive"},
      {"smiles": "COc1cc2nn(-c3ccccc3N)nc2cc1OC", "activity change, negative = cytotoxicity": "inactive"},
      {"smiles": "Cc1ccc(NC(=O)c2sccc2C)nc1", "activity change, negative = cytotoxicity": "inactive"},
      {"smiles": "CCOC(=O)c1sc(NC(=O)C2CCC2)cc1C", "activity change, negative = cytotoxicity": "inactive"},
      {"smiles": "CCOC(=O)c1sc(NC(=O)Nc2ccc(Cl)cc2)nc1C", "activity change, negative = cytotoxicity": "inactive"},
      {"smiles": "Cc1csc(NC(=O)Nc2cccc(Cl)c2)n1", "activity change, negative = cytotoxicity": "inactive"},
      {"smiles": "Cc1ccc(C(=O)/C=C/Nc2ccccc2C(N)=O)cc1", "activity change, negative = cytotoxicity": "inactive"},
      {"smiles": "Cn1cccc1C(=O)Nc1ccc(N2CCOCC2)cc1", "activity change, negative = cytotoxicity": "inactive"},
      {"smiles": "COc1cccc2nc3cc(C)c(C)cc3nc12", "activity change, negative = cytotoxicity": "inactive"},
      {"smiles": "CCCC1CCC(c2ccc(OCC)cc2)=CC1=O", "note": "(stereo not given)", "activity change, negative = cytotoxicity": "inactive"},
      {"smiles": "Cc1ccc2nc(SCC(=O)c3ccc(O)cc3O)[nH]c2c1", "activity change, negative = cytotoxicity": "inactive"},
      {"smiles": "Fc1ccccc1Cn1nnc(-c2ccc3c(c2)OCO3)n1", "activity change, negative = cytotoxicity": "inactive"},
      {"smiles": "Fc1ccccc1COc1ccc(/C=N/n2cnnc2)cc1", "activity change, negative = cytotoxicity": "inactive"},
      {"smiles": "CCN1C(=O)S/C(=C\\c2ccc(N3CCOCC3)cc2C)C1=O", "activity change, negative = cytotoxicity": "inactive"},
      {"smiles": "O=C(Nc1nc2c(F)cccc2s1)c1ccco1", "activity change, negative = cytotoxicity": "inactive"},
      {"smiles": "Cn1c(=NC(=O)c2cnccn2)sc2ccccc21", "activity change, negative = cytotoxicity": "inactive"},
      {"smiles": "Cc1sc(NC(=O)C2CCCCC2)c(C#N)c1-c1ccccc1", "activity change, negative = cytotoxicity": "inactive"},
      {"smiles": "COc1ccc2oc(C(=O)Nc3ccccn3)c(C)c2c1", "activity change, negative = cytotoxicity": "inactive"},
      {"smiles": "CCOc1ccc2oc(C(=O)Nc3nccs3)c(C)c2c1", "activity change, negative = cytotoxicity": "inactive"},
      {"smiles": "COc1ccc(N=C2SC(CC(=O)Nc3ccccc3)C(=O)N2Cc2ccco2)cc1", "note": "(stereo not given)", "activity change, negative = cytotoxicity": "inactive"}
    ]}
  ]
}
